Screens as filed in PubChem.
Rows were chosen to be rich in hits. Some 4.6% of all compounds tested hit in one or more screens of this group.
SKKanGAS inh – SKKanGAS growth inhibition. S. pyogenes SKKanGAS, kanamycin growth, BacTiter-Glo, 6 h. inhibition, % at 7.5 µM. hit rate 1.3% among 300,000;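 active means mean replicate score, as percent of positive control median, at least 50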;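 further: strain carries kanamycin resistance gene driven by streptokinase promoter and grows in 40 µg/ml kanamycin; loss of luminescence reflects streptokinase promoter inhibition or plain growth inhibition; 0% = median of DMSO wells and 100% = positive control at its reference dose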
NLRP3 yeast inh – blocks the NALP3 inflammasome reconstituted in yeast; hit rate 0.39% among 330,000; inhibition, % at 10 µM; Yeast reconstituted NLRP3/ASC/caspase-1, beta-gal luminescence, 24 h;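 active means inhibition of 50% or more; inactive means inhibition below 50%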;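 further: plate controls were induced DMSO wells for no effect and uninduced yeast grown without galactose for full effect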
tim23-1 inh – growth inhibitors of tim23-1 mutant yeast; S. cerevisiae tim23-1 growth, BacTiter-Glo luminescence, 24 h; inhibition, % at 20 µM; hit rate 1.3% among 330,000;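 active means growth inhibition of the mutant yeast at or above 50%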;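 further: temperature-sensitive mutant grown at 25 °C; plate controls were DMSO-treated mutant yeast for no effect and medium wells lacking yeast for full effect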
TIM10 inh – TIM10 yeast growth inhibition; S. cerevisiae TIM10 strain growth, BacTiter-Glo luminescence, 24 h; inhibition, % at 10 µM; hit rate 1.4% among 330,000;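 active means inhibition of 40% or more at the single tested concentration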;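 further: wild-type TIM10 isogenic control strain grown at permissive 25 °C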
tim10-1 inh – tim10-1 yeast growth inhibition; AID 463190; inhibition, % at 20 µM; S. cerevisiae tim10-1 ts strain growth, BacTiter-Glo, 24 h; hit rate 2.2% among 330,000;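 active means inhibition of at least 40%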;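 further: mutant grown at 25 °C; 0% = DMSO wells with yeast and 100% = wells holding no yeast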
tim10-1 conf – confirmation of tim10-1 mutant yeast growth inhibitors | S. cerevisiae tim10-1 ts strain growth, BacTiter-Glo, 24 h | shares compounds with tim10-1 inh | inhibition, % at 20 µM | AID 463213 | hit rate 56% among 7,400;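 active means inhibition of yeast growth at or above a set limit in either of two repeat tests at 20 µM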;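 further: tim10-1 mutant grown at permissive 25 °C to find synthetic lethal compounds; 0% = DMSO yeast wells and 100% = medium wells without yeast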
TIM10 conf – TIM10 yeast growth inhibition, confirmed; shares compounds with TIM10 inh; S. cerevisiae tim10 strain growth, BacTiter-Glo luminescence, 24 h; inhibition, % at 10 µM; hit rate 63% among 4,600; AID 463215;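 active means inhibition of yeast growth at or above a set limit in either of two replicates at 10 µM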;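 further: this counterscreen used the strain with wild-type TIM10; 0% = yeast with DMSO and 100% = medium wells lacking yeast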
tim23-1 confirm – confirmation of tim23-1 mutant yeast growth inhibitors; hit rate 83% among 4,400; inhibition, % at 20 µM; AID 463218; S. cerevisiae tim23-1 growth, BacTiter-Glo luminescence, 24 h; shares compounds with tim23-1 inh;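 active means inhibition above about 39% in either of two replicate wells at 20 µM, limit read from the data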;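 further: temperature-sensitive tim23-1 mutant grown at 25 °C; 0% = DMSO wells with yeast and 100% = medium wells without yeast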
* hit, by the source's call.

Results for CC1CCCCC1NC(=O)/C(C#N)=C/c1ccccc1F (centres undefined) ?
SKKanGAS inh: 9; NLRP3 yeast inh: 21; tim23-1 inh: 84*; TIM10 inh: 85*; tim10-1 inh: 89*; tim10-1 conf: 87*; TIM10 conf: 88*; tim23-1 confirm: 84*

Results for CC(C)(C)c1ccc(CN2N=Nc3ccccc3S2(=O)=O)cc1 ?
SKKanGAS inh: 4; NLRP3 yeast inh: 11; tim23-1 inh: 63*; TIM10 inh: 60*; tim10-1 inh: 72*; tim10-1 conf: 64*; TIM10 conf: -1; tim23-1 confirm: 28

Results for CC(C)Cn1nc(C(=O)Nc2nnc(C3CC3)s2)c2ccccc2c1=O ?
NLRP3 yeast inh: 26; tim23-1 inh: 52*; TIM10 inh: 20; tim10-1 inh: 47*; tim10-1 conf: 29*; tim23-1 confirm: 41*

Results for CN(CC(=O)Nc1cccc(F)c1)C(=O)c1ccccc1OCCOc1ccccc1 ?
SKKanGAS inh: -4; NLRP3 yeast inh: 8; tim23-1 inh: 21; TIM10 inh: 17; tim10-1 inh: 23

Results for COc1ccc(Cc2nnc(NC(=O)c3cccc([N+](=O)[O-])c3)s2)cc1 ?
SKKanGAS inh: 4; NLRP3 yeast inh: -13; tim23-1 inh: -38; TIM10 inh: -37; tim10-1 inh: -14

Results for Cc1ccc(NC(=O)c2cc(C(C)(C)C)nn2Cc2ccccc2)cc1 ?
SKKanGAS inh: 25; NLRP3 yeast inh: -19; tim23-1 inh: 30; TIM10 inh: 35; tim10-1 inh: 33

What do the screens show for `COc1ccc(S(=O)(=O)Nc2cc(S(=O)(=O)N3CCOCC3)ccc2OC)cc1`?
NLRP3 yeast inh: 6; tim23-1 inh: -12; TIM10 inh: 1; tim10-1 inh: -6

How did COc1ccc(C(=O)ON=C2CCN(c3ccc([N+](=O)[O-])cc3)CC2)cc1 do in these assays?
SKKanGAS inh: 3; NLRP3 yeast inh: 22; tim23-1 inh: 54*; TIM10 inh: 64*; tim10-1 inh: 58*; tim10-1 conf: 48*; TIM10 conf: 65*; tim23-1 confirm: 71*

What do the screens show for `O=C(Nc1nccs1)c1ccc(S(=O)(=O)c2ccccc2)cc1`?
SKKanGAS inh: 2; NLRP3 yeast inh: -5; tim23-1 inh: -6; TIM10 inh: 4; tim10-1 inh: 7

How did CC(NCC(=O)Nc1cc(S(=O)(=O)N2CCOCC2)ccc1N1CCOCC1)c1ccco1 (centres undefined) do in these assays?
NLRP3 yeast inh: 16; tim23-1 inh: -6; TIM10 inh: 7; tim10-1 inh: 2

What do the screens show for `CCCN(CCC)C(=O)c1cc([N+](=O)[O-])cc2c1-c1ccc([N+](=O)[O-])cc1C2=C(C#N)C#N`?
SKKanGAS inh: 8; NLRP3 yeast inh: 7; tim23-1 inh: 74*; TIM10 inh: 11; tim10-1 inh: 67*; tim10-1 conf: 67*; tim23-1 confirm: 75*

Results for Cc1cc(Br)c(Cl)cc1NC(=O)CN1C(=O)C2C3CC(c4ccccc4)C(C3)C2C1=O (centres undefined) ?
SKKanGAS inh: 7; NLRP3 yeast inh: 15; tim23-1 inh: 35; TIM10 inh: 52*; tim10-1 inh: 52*; tim10-1 conf: 43*; TIM10 conf: 5

What do the screens show for `COC(=O)c1cc(C(=O)OCC(=O)N(C)c2ccccc2)cc([N+](=O)[O-])c1`?
SKKanGAS inh: 14; NLRP3 yeast inh: 28; tim23-1 inh: 29; TIM10 inh: 6; tim10-1 inh: 20

What do the screens show for `CCOC(=O)c1sc(NC(=S)NC(=O)C2CC2)cc1C`?
SKKanGAS inh: -3; NLRP3 yeast inh: 9; tim23-1 inh: 14; TIM10 inh: 8; tim10-1 inh: 17

What do the screens show for `CCOC(=O)C1=C(C)N=C2SC(C(=O)OC)=CC(=O)N2C1c1ccc(F)cc1` (centres undefined)?
SKKanGAS inh: -3; NLRP3 yeast inh: 34; tim23-1 inh: 86*; TIM10 inh: 77*; tim10-1 inh: 75*; tim10-1 conf: 81*; TIM10 conf: 84*; tim23-1 confirm: 78*

How did CC(C)(C)C(=O)NNC(=O)COc1ccc2ccccc2c1Br do in these assays?
SKKanGAS inh: -3; NLRP3 yeast inh: 10; tim23-1 inh: 17; TIM10 inh: 8; tim10-1 inh: -6

Results for Cc1cccc(C)c1NC(=O)CSc1nc2[nH]c(=O)cc(O)c2s1 ?
NLRP3 yeast inh: 6; tim23-1 inh: 17; TIM10 inh: 11; tim10-1 inh: 6

How did COc1ccccc1NC(=O)c1ccccc1C(=O)Nc1ccccc1OC do in these assays?
SKKanGAS inh: -3; NLRP3 yeast inh: 15; tim23-1 inh: 31; TIM10 inh: 12; tim10-1 inh: 22

Results for COc1ccc(-c2oc3ccccc3c(=O)c2OC(C)=O)cc1 ?
SKKanGAS inh: 16; NLRP3 yeast inh: 4; tim23-1 inh: 60*; TIM10 inh: 55*; tim10-1 inh: 42*; tim10-1 conf: 34*; TIM10 conf: 48*; tim23-1 confirm: 59*

What do the screens show for `O=C(NC(=S)NC1CCCCC1)c1ccc(F)cc1`?
SKKanGAS inh: -3; NLRP3 yeast inh: 18; tim23-1 inh: 69*; TIM10 inh: 34; tim10-1 inh: 42*; tim10-1 conf: 32*; tim23-1 confirm: 56*

What do the screens show for `O=C(Cn1cnc2c(OCc3ccccc3)ncnc21)NCCc1c[nH]c2ccccc12`?
NLRP3 yeast inh: 8; tim23-1 inh: -8; TIM10 inh: 4; tim10-1 inh: -6

Results for C[C@H](CO)N1C[C@H](C)[C@@H](CN(C)S(C)(=O)=O)Oc2c(NC(=O)Nc3ccccc3)cccc2C1=O ?
NLRP3 yeast inh: -7; tim23-1 inh: 9; TIM10 inh: 1; tim10-1 inh: 6

What do the screens show for `O=[N+]([O-])c1cccc(-c2csc(Nc3ccccc3)n2)c1`?
NLRP3 yeast inh: 0; tim23-1 inh: 86*; TIM10 inh: 64*; tim10-1 inh: 50*; tim10-1 conf: 59*; TIM10 conf: 66*; tim23-1 confirm: 67*

Results for Cc1nnsc1C(=O)N/N=C/c1ccccc1 ?
SKKanGAS inh: 10; NLRP3 yeast inh: 15; tim23-1 inh: -12; TIM10 inh: 0; tim10-1 inh: 15

Results for Nc1c(Cl)cc(C2=NCCn3nc4cc([N+](=O)[O-])ccc4c32)cc1Cl ?
NLRP3 yeast inh: 24; tim23-1 inh: 10; TIM10 inh: 8; tim10-1 inh: 23

Results for O=C(Nc1cccc(S(=O)(=O)NC2=NCCC2)c1)c1ccc(C(F)(F)F)cc1 ?
NLRP3 yeast inh: 15; tim23-1 inh: 9; TIM10 inh: 1; tim10-1 inh: 7
